The values below come from article PMC7862700, “An all-to-all approach to the identification of sequence-specific readers for epigenetic DNA modifications on cytosine”.

What all share (assay): DAPPL (digital affinity profiling via proximity ligation, sequencing); 10 mM Tris-HCl pH 7.5, 50 mM NaCl, 1 mM DTT, 4% glycerol, room temperature, 30 min; GST-TFs on glutathione beads, 16-mer random dsDNA library, 0.1% formaldehyde crosslink after washing; high values mean tight binding
Common to all, as to settings: protein: recombinant; tags: N-terminal GST; dsDNA, one strand shown

Experiment [1] deals with T1, FLI1 (Homo sapiens, UniProt Q01543 1-452).
T1 sequence: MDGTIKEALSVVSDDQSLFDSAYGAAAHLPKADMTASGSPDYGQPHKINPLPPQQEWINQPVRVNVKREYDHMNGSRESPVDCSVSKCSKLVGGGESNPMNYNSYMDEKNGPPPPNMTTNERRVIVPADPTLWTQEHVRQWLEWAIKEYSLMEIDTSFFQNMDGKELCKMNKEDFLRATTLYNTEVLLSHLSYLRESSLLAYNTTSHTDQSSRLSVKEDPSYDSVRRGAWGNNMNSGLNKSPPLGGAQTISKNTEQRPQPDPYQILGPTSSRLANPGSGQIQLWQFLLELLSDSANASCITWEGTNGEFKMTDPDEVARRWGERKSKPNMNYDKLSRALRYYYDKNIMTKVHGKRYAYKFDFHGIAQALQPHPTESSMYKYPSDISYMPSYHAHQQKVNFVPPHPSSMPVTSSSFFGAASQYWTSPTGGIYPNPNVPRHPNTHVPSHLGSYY
Put shortly: (§1)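 Each value of binding signal is a hexamer's read frequency for a factor divided by the same hexamer's frequency in the tag-only sample. Barcoded, bead-captured GST fusions of human transcription factors made in yeast were pooled with that sample and incubated with 200 nmole of a random double-stranded 16-mer DNA library in Tris/NaCl/DTT/glycerol buffer at room temperature for 30 min. Washing, 0.1% formaldehyde crosslinking, proximity ligation, PCR and Illumina NextSeq500 sequencing followed.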

Experiment [2] has as its target T2, ELK1 (Homo sapiens, UniProt P19419 1-428).
T2 sequence: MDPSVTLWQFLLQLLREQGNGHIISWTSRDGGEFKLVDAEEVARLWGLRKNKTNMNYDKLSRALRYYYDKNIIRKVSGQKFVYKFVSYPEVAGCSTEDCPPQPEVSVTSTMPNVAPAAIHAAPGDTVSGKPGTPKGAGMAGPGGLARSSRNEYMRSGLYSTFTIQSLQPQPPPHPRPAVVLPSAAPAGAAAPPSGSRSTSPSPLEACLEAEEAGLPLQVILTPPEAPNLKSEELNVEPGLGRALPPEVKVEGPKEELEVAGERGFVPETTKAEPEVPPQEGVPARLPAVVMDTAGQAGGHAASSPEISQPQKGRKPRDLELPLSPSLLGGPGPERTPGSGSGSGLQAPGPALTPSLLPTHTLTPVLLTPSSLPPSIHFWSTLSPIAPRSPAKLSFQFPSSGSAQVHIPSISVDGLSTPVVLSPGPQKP
Put shortly:
as §1

Experiment [3] addresses T3, GABPA (Homo sapiens, UniProt Q06546 1-454).
T3 sequence: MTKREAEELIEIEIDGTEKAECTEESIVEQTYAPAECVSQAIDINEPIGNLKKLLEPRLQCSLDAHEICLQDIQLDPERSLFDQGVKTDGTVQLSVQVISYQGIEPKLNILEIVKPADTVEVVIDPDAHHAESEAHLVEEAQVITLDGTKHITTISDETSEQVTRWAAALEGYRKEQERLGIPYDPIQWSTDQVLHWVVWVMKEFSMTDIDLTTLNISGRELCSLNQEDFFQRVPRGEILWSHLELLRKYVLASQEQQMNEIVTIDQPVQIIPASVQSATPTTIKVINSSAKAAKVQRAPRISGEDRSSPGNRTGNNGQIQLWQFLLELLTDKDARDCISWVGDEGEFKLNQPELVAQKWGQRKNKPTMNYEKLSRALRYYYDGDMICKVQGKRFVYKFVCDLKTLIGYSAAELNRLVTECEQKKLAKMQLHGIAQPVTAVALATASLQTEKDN
Put shortly:
as §1

The target of experiment [4] is T4, ERG (Homo sapiens, UniProt P11308 1-479).
T4 sequence: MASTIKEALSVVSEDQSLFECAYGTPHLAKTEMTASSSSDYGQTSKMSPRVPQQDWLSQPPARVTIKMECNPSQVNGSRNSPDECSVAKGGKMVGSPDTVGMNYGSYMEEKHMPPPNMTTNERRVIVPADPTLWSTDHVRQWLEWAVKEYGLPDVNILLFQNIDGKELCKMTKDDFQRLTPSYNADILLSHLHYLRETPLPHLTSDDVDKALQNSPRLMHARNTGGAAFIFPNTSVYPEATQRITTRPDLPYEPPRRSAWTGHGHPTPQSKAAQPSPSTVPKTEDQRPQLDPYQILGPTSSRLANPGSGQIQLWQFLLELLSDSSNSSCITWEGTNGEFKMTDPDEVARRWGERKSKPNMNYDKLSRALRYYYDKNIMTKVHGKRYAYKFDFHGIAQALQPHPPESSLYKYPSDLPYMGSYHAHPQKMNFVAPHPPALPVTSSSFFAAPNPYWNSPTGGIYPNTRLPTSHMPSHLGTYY
Put shortly: as §1

Experiment [5] has as its target ELF1 (Homo sapiens, UniProt P32519 1-619). Put shortly: as §1
Experiment [6] concerns the target T5, EHF (Homo sapiens, UniProt Q9NZC4 1-300).
T5 sequence: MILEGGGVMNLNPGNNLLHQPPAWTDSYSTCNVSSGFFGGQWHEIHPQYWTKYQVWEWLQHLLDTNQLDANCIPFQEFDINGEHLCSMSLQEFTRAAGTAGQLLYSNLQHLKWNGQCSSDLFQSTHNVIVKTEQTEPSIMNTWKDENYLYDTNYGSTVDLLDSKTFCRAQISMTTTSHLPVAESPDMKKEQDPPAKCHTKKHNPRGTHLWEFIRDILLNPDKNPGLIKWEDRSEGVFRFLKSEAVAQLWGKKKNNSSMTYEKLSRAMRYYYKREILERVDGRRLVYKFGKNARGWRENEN
Put shortly:
as §1

The target of experiment [7] is SPI1 (Homo sapiens, UniProt P17947 1-270). Put shortly:
as §1

For experiment [8], the target named is SPIB (Homo sapiens, UniProt Q01892 1-262). Put shortly: as §1
Experiment [9] deals with T6, ELK3 (Homo sapiens, UniProt P41970 1-407).
T6 sequence: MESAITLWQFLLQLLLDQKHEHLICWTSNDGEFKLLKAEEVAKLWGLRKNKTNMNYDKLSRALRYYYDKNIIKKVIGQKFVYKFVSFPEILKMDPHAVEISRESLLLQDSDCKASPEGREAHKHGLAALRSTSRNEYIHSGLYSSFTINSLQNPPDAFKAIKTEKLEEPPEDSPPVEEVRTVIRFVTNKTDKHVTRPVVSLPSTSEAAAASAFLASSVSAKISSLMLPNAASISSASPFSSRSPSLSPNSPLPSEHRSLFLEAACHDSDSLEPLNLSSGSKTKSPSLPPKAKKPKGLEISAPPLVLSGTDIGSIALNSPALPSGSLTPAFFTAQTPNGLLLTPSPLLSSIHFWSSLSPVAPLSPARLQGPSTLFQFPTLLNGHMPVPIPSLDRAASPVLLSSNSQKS
Put shortly: as §1

Experiment [10] concerns the target T7, FEV (Homo sapiens, UniProt Q99581 1-238).
T7 sequence: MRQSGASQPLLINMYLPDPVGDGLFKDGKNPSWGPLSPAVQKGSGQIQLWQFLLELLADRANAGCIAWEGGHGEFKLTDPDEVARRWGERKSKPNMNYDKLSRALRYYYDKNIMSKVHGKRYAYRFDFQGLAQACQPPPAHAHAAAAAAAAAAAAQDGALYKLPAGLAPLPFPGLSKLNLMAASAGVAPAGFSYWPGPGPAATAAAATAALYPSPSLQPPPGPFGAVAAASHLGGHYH
Put shortly: as §1

The target in experiment [11] is ETV5 (Homo sapiens, UniProt P41161 1-510). Put shortly:
as §1

In experiment [12] the target is T8, SPIC (Homo sapiens, UniProt Q8N5J4 1-248).
T8 sequence: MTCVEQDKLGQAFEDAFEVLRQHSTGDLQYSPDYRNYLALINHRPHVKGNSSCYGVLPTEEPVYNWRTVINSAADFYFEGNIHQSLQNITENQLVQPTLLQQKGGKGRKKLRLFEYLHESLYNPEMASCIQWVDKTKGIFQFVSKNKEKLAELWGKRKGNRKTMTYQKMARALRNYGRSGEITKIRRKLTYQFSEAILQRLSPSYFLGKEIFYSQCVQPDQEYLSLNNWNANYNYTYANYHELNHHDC
Put shortly:
as §1

In experiment [13] the target is ELF4 (Homo sapiens, UniProt Q99607 1-663). Put shortly:
as §1

Experiment [14] concerns the target T9, ELK4 (Homo sapiens, UniProt P28324-2 1-405).
T9 sequence: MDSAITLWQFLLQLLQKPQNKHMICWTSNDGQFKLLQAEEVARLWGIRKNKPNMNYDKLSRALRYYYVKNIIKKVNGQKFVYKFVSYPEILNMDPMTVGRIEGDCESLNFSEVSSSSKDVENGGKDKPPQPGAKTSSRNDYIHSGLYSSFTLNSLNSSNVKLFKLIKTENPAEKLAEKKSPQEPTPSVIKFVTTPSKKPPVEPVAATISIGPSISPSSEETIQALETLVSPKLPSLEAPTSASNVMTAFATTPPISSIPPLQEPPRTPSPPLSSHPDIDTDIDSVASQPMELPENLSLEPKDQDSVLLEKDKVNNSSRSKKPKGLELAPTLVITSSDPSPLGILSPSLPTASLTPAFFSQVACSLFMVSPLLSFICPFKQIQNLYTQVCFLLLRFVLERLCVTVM
Put shortly:
as §1

Experiment [15] addresses T10, ETV2 (Homo sapiens, UniProt O00321 1-342).
T10 sequence: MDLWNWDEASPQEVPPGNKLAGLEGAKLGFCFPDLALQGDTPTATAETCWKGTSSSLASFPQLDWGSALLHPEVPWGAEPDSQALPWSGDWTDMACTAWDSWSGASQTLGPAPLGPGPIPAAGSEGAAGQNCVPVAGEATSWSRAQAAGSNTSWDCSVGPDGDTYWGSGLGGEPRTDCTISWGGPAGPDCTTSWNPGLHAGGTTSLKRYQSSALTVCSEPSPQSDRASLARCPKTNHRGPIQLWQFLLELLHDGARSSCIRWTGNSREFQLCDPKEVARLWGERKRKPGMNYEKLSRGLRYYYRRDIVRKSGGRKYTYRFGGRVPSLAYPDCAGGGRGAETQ
Put shortly: as §1

The target in experiment [16] is T11, ELF3 (Homo sapiens, UniProt P78545 1-371).
T11 sequence: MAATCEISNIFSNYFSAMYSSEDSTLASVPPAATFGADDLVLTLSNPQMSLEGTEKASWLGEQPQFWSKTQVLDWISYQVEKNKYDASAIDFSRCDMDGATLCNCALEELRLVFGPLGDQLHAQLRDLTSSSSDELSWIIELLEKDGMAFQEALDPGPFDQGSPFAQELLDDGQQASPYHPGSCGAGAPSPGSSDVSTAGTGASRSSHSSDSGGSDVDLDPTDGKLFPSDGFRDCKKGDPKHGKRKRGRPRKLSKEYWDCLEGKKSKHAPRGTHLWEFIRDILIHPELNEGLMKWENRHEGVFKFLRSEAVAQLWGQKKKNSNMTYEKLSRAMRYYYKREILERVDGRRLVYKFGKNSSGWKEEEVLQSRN
Put shortly:
as §1

Experiment [17] addresses ETV1 (Homo sapiens, UniProt P50549 1-477). Put shortly:
as §1

Chain of ETV1 (P50549 whole entry): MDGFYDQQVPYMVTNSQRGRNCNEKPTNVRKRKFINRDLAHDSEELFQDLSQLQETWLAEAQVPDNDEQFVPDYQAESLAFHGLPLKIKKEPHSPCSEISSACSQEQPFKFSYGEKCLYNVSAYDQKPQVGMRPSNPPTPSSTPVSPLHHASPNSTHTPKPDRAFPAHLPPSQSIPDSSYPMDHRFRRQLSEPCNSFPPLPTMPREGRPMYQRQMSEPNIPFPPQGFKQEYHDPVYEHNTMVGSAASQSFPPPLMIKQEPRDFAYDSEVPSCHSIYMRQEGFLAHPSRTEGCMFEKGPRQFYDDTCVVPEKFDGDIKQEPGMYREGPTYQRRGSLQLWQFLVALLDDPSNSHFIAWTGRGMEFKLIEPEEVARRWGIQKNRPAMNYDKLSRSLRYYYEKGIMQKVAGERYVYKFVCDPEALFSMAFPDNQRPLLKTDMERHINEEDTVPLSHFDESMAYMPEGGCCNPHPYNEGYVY
Chain of ETV5 (P41161 whole entry): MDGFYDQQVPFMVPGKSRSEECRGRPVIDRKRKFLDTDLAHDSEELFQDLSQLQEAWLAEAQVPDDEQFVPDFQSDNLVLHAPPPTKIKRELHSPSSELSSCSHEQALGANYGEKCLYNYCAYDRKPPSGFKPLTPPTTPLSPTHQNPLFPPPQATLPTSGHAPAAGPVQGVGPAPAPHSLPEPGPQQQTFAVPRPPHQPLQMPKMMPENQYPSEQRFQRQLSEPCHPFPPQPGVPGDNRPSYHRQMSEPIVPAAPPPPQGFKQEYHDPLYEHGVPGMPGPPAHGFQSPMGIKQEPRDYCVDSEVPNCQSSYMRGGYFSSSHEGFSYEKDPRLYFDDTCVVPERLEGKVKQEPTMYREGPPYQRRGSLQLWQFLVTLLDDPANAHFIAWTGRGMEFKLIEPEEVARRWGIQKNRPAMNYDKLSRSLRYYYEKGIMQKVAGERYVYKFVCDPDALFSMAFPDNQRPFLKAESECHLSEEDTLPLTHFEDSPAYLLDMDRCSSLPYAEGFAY
Chain of SPIB (Q01892 whole entry): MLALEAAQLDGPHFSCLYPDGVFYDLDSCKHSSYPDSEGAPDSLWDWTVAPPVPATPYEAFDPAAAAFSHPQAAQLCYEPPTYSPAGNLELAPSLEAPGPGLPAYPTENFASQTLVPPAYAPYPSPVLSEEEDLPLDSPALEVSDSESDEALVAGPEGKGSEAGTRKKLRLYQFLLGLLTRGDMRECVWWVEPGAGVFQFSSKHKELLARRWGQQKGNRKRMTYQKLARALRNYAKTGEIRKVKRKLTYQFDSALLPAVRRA
Chain of ELF1 (P32519 whole entry): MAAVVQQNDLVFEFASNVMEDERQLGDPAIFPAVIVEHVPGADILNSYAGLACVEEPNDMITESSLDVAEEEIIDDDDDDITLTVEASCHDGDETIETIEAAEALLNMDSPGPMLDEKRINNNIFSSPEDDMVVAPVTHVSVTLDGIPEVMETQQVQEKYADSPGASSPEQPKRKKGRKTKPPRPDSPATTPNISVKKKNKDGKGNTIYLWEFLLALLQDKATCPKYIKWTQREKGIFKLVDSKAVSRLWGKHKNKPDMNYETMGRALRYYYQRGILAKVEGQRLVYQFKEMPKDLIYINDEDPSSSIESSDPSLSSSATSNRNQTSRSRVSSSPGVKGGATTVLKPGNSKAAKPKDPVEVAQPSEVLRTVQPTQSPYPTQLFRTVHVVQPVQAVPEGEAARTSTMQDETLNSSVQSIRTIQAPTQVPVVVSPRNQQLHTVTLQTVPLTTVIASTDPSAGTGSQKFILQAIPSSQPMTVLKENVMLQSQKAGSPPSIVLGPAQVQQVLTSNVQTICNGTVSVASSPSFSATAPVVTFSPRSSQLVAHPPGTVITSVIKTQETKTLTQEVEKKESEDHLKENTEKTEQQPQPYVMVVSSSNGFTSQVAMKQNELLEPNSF
Chain of ELF4 (Q99607 whole entry): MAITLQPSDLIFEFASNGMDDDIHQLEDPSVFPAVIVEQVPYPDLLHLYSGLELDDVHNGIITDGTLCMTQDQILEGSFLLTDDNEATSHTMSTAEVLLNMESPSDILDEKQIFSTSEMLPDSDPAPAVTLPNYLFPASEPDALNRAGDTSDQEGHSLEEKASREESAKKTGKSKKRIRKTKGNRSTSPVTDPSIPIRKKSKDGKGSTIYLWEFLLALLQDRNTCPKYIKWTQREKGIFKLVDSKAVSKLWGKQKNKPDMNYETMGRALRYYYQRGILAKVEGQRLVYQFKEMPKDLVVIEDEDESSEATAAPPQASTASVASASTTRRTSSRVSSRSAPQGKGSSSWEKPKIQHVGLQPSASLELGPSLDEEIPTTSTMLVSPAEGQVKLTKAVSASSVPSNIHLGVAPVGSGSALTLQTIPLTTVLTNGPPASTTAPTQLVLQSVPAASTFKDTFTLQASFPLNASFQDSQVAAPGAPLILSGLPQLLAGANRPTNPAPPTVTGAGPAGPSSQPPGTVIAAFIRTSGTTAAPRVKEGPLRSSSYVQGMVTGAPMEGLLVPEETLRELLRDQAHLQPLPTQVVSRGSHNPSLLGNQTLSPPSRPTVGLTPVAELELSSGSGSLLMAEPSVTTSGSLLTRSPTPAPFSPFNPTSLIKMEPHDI

For CCATCC, the binding signal was 1.24 fold enrichment (6-mer frequency, TF over GST control) in [1]; 1.28 fold enrichment (6-mer frequency, TF over GST control) in experiment [2]; 1.23 fold enrichment (6-mer frequency, TF over GST control) in experiment [3]; 1.32 fold enrichment (6-mer frequency, TF over GST control) in experiment [4]; 1.27 fold enrichment (6-mer frequency, TF over GST control) in experiment [5]; 1.27 fold enrichment (6-mer frequency, TF over GST control) in experiment [6]. Moreover, the binding signal in [7] is 1.31 fold enrichment (6-mer frequency, TF over GST control); in [8] it was 1.3 fold enrichment (6-mer frequency, TF over GST control); in [9] it was 1.41 fold enrichment (6-mer frequency, TF over GST control); in [10], 1.3 fold enrichment (6-mer frequency, TF over GST control); in experiment [11] it was 1.27 fold enrichment (6-mer frequency, TF over GST control); in experiment [12], 1.33 fold enrichment (6-mer frequency, TF over GST control). Also, the binding signal in experiment [13] is 1.27 fold enrichment (6-mer frequency, TF over GST control); in experiment [14], 1.19 fold enrichment (6-mer frequency, TF over GST control); in experiment [15], 1.19 fold enrichment (6-mer frequency, TF over GST control); in [16], 1.12 fold enrichment (6-mer frequency, TF over GST control); in experiment [17], 1.24 fold enrichment (6-mer frequency, TF over GST control).
Regarding CCCCGG, the binding signal in [1] is 1.19 fold enrichment (6-mer frequency, TF over GST control); in [2], 1.18 fold enrichment (6-mer frequency, TF over GST control); in experiment [3], 1.15 fold enrichment (6-mer frequency, TF over GST control); in [4], 1.3 fold enrichment (6-mer frequency, TF over GST control); in [5] it was 1.22 fold enrichment (6-mer frequency, TF over GST control); in [6] it was 1.24 fold enrichment (6-mer frequency, TF over GST control). Moreover, the binding signal is 1.16 fold enrichment (6-mer frequency, TF over GST control) in experiment [7]; 1.27 fold enrichment (6-mer frequency, TF over GST control) in [8]; 1.2 fold enrichment (6-mer frequency, TF over GST control) in experiment [9]; 1.38 fold enrichment (6-mer frequency, TF over GST control) in experiment [10]; 1.27 fold enrichment (6-mer frequency, TF over GST control) in experiment [11]; 1.07 fold enrichment (6-mer frequency, TF over GST control) in experiment [12]. Also, the binding signal in experiment [13] was 1.2 fold enrichment (6-mer frequency, TF over GST control); in [14], 1.31 fold enrichment (6-mer frequency, TF over GST control); in experiment [15], 1.24 fold enrichment (6-mer frequency, TF over GST control); in experiment [16] it was 1.09 fold enrichment (6-mer frequency, TF over GST control); in experiment [17], 1.29 fold enrichment (6-mer frequency, TF over GST control).
